The panel holds about 83,000 compounds, 20% with a hit somewhere; the sample as a whole holds those more often.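 Compound tested at a single concentration for 48 hours in 96-well plates; a percent growth value below 10 was scored as active.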 The source made the active and inactive calls.
The compounds below were run on HL-60(TB) leukemia (assay: NCI-60 one-dose screen, 48 h (100 = growth as untreated, 0 = no growth, -100 = all killed)). Conditions: 10 µM unless noted.

Structure (SMILES)	growth
OCCCNc1oc(-c2ccccc2)nc1[P+](c1ccccc1)(c1ccccc1)c1ccccc1	-35.8% (active)
COc1cc(CNC(=O)C[C@H](C)CCC=C(C)C)ccc1OCc1cn(-c2ccc(Cl)c(Cl)c2)nn1	84% (inactive)
COc1ccc(C2NC(=S)NC(C)=C2C(=O)OC(C)C)cc1OC (stereo not given)	100% (inactive)
Cc1nn(-c2ccccc2)c2nc(C)n(CC(=O)N/N=C/c3cccc([N+](=O)[O-])c3)c(=O)c12	99% (inactive)
COc1ccc2[nH]c(=O)c(CSc3ccccc3Nc3nccc(-c4ccc5c(c4)OCO5)n3)cc2c1	74% (inactive)
